According to PubChem BioAssay AID1159580 (chemical genetic matrix, 2015):
Where “and” joins values, the source holds several entries; their conditions need not be identical. Identical values can stand only once. About 2,000 (36%) of roughly 5,500 compounds were called active. About 18% were inconclusive and are not listed. Cut-off read from the data, not from the text of the source: active = normalized growth mostly below about 0.91 (no sharp cut-off); inconclusive = no clear call, values can overlap the other calls; inactive = mostly above about 0.92. The list shows a part of the results.

Assay: chemical genetic growth profiling, strain panel (AID 1159580);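 note: tested at 20 µM; growth read once vehicle control cultures reached saturation at 30 °C; 1 = growth at the plate median or of vehicle wells; lower values mean less growth of the strain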
Settings: growth OD

Measured: normalized growth

N=c1nc(N2CCCCC2)cc(N)n1O
inactive: S. cerevisiae deletion strains, locus YJR075W, strain HOC1, stronger effect = lower value 1 | S. cerevisiae deletion strains, locus YKL009W, strain mrt4, stronger effect = lower value 0.948 | S. cerevisiae deletion strains, locus YKL068W, stronger effect = lower value 0.993 | S. cerevisiae deletion strains, locus YKL085W, strain MDH1 (second series), stronger effect = lower value 0.995 | S. cerevisiae deletion strains, locus YKL085W, strain MDH1, stronger effect = lower value 0.995 | S. cerevisiae deletion strains, locus YKL160W, strain elf1, stronger effect = lower value 0.969 | S. cerevisiae deletion strains, locus YKL190W, strain CNB1, stronger effect = lower value 0.996 | S. cerevisiae deletion strains, locus YKR001C, strain vps1, stronger effect = lower value 0.995 | S. cerevisiae deletion strains, locus YKR026C, strain gcn3, stronger effect = lower value 0.997 | S. cerevisiae deletion strains, locus YKR091W, strain srl3, stronger effect = lower value 0.977 | S. cerevisiae deletion strains, locus YLL001W, strain dnm1, stronger effect = lower value 0.932 | S. cerevisiae deletion strains, locus YLL026W, stronger effect = lower value 0.985 | S. cerevisiae deletion strains, locus YLL041C, strain sdh2, stronger effect = lower value 0.99 | S. cerevisiae deletion strains, locus YLR027C, strain aat2, stronger effect = lower value 1.01 | S. cerevisiae deletion strains, locus YLR039C, strain RIC1, stronger effect = lower value 0.976 | S. cerevisiae deletion strains, locus YLR058C, strain SHM2, stronger effect = lower value 0.97 | S. cerevisiae deletion strains, locus YLR102C, strain apc9, stronger effect = lower value 0.981 | S. cerevisiae deletion strains, locus YLR113W, strain HOG1, stronger effect = lower value 0.984 | S. cerevisiae deletion strains, locus YLR221C, strain rsa3, stronger effect = lower value 0.948 | S. cerevisiae deletion strains, locus YLR258W, strain gsy2, stronger effect = lower value 0.998 | S. cerevisiae deletion strains, locus YLR262C, strain YPT6 (second series), stronger effect = lower value 0.989 | S. cerevisiae deletion strains, locus YLR262C, strain YPT6, stronger effect = lower value 0.903 | S. cerevisiae deletion strains, locus YLR268W, strain sec22, stronger effect = lower value 1.08 | S. cerevisiae deletion strains, locus YLR320W, strain mms22, stronger effect = lower value 0.96 | S. cerevisiae deletion strains, locus YLR330W, strain CHS5, stronger effect = lower value 0.979 | S. cerevisiae deletion strains, locus YLR342W, strain FKS1 (second series), stronger effect = lower value 0.98 | S. cerevisiae deletion strains, locus YLR342W, strain FKS1, stronger effect = lower value 0.985 | S. cerevisiae deletion strains, locus YLR357W, strain rsc2, stronger effect = lower value 0.996 | S. cerevisiae deletion strains, locus YLR370C, strain arc18, stronger effect = lower value 0.982 | S. cerevisiae deletion strains, locus YLR371W, strain rom2, stronger effect = lower value 0.95 | S. cerevisiae deletion strains, locus YLR384C, strain iki3, stronger effect = lower value 0.987 | S. cerevisiae deletion strains, locus YLR418C, strain cdc73, stronger effect = lower value 0.994 | S. cerevisiae deletion strains, locus YML016C, strain PPZ1, stronger effect = lower value 0.973 | S. cerevisiae deletion strains, locus YML032C, strain rad52, stronger effect = lower value 0.998 | S. cerevisiae deletion strains, locus YML120C, strain ndi1, stronger effect = lower value 0.959 | S. cerevisiae deletion strains, locus YML124C, strain tub3, stronger effect = lower value 0.98 | S. cerevisiae deletion strains, locus YMR058W, strain fet3, stronger effect = lower value 0.986 | S. cerevisiae deletion strains, locus YMR078C, strain ctf18, stronger effect = lower value 0.979 | S. cerevisiae deletion strains, locus YMR125W, strain sto1, stronger effect = lower value 0.978 | S. cerevisiae deletion strains, locus YMR129W, stronger effect = lower value 0.99 | S. cerevisiae deletion strains, locus YMR205C, strain PFK2, stronger effect = lower value 0.947 | S. cerevisiae deletion strains, locus YMR223W, strain ubp8, stronger effect = lower value 0.945 | S. cerevisiae deletion strains, locus YMR231W, strain pep5, stronger effect = lower value 0.991 | S. cerevisiae deletion strains, locus YMR263W, strain SAP30, stronger effect = lower value 0.993 | S. cerevisiae deletion strains, locus YMR307W, strain GAS1, stronger effect = lower value 0.935 | S. cerevisiae deletion strains, locus YNL067W, strain RPL9B, stronger effect = lower value 0.999 | S. cerevisiae deletion strains, locus YNL071W, strain lat1, stronger effect = lower value 0.991 | S. cerevisiae deletion strains, locus YNL128W, strain TEP1, stronger effect = lower value 0.953 | S. cerevisiae deletion strains, locus YNL153C, strain GIM3, stronger effect = lower value 1.01 | S. cerevisiae deletion strains, locus YNL175C, strain NOP13, stronger effect = lower value 0.994 | S. cerevisiae deletion strains, locus YNL183C, strain NPR1, stronger effect = lower value 0.945 | S. cerevisiae deletion strains, locus YNL197C, strain WHI3, stronger effect = lower value 0.993 | S. cerevisiae deletion strains, locus YNL209W, strain ssb2, stronger effect = lower value 0.984 | S. cerevisiae deletion strains, locus YNL224C, strain SQS1, stronger effect = lower value 1.01 | S. cerevisiae deletion strains, locus YNL233W, strain BNI4, stronger effect = lower value 0.998 | S. cerevisiae deletion strains, locus YNL248C, strain rpa49, stronger effect = lower value 1 | S. cerevisiae deletion strains, locus YNL250W, strain rad50, stronger effect = lower value 0.98 | S. cerevisiae deletion strains, locus YNL271C, strain bni1, stronger effect = lower value 0.987 | S. cerevisiae deletion strains, locus YNL298W, strain CLA4, stronger effect = lower value 0.996 | S. cerevisiae deletion strains, locus YNL307C, strain MCK1, stronger effect = lower value 0.999 | S. cerevisiae deletion strains, locus YNL322C, strain KRE1 (second series), stronger effect = lower value 0.98 | S. cerevisiae deletion strains, locus YNL322C, strain KRE1, stronger effect = lower value 0.989 and 0.993 | S. cerevisiae deletion strains, locus YNR049C, strain mso1, stronger effect = lower value 0.972 | S. cerevisiae deletion strains, locus YNR052C, strain pop2, stronger effect = lower value 0.98 | S. cerevisiae deletion strains, locus YOL006C, strain TOP1, stronger effect = lower value 1.02 | S. cerevisiae deletion strains, locus YOL012C, strain htz1 0.984 | S. cerevisiae deletion strains, locus YOL147C, strain pex11, stronger effect = lower value 0.987 | S. cerevisiae deletion strains, locus YOR001W, strain rrp6, stronger effect = lower value 1.02 | S. cerevisiae deletion strains, locus YOR061W, strain CKA2, stronger effect = lower value 0.964 | S. cerevisiae deletion strains, locus YOR069W, strain VPS5, stronger effect = lower value 0.987 | S. cerevisiae deletion strains, locus YOR070C, strain gyp1, stronger effect = lower value 0.996 | S. cerevisiae deletion strains, locus YOR080W, strain dia2, stronger effect = lower value 0.984 | S. cerevisiae deletion strains, locus YOR083W, strain WHI5 (second series), stronger effect = lower value 1.01 | S. cerevisiae deletion strains, locus YOR083W, strain WHI5, stronger effect = lower value 0.974 | S. cerevisiae deletion strains, locus YOR106W, strain vam3, stronger effect = lower value 0.944 | S. cerevisiae deletion strains, locus YOR136W, strain idh2, stronger effect = lower value 0.988 | S. cerevisiae deletion strains, locus YOR144C, strain elg1, stronger effect = lower value 0.988 | S. cerevisiae deletion strains, locus YOR184W, strain ser1, stronger effect = lower value 1 | S. cerevisiae deletion strains, locus YOR231W, strain MKK1, stronger effect = lower value 1.02 | S. cerevisiae deletion strains, locus YOR265W, strain rbl2, stronger effect = lower value 0.989 | S. cerevisiae deletion strains, locus YOR270C, strain vph1, stronger effect = lower value 0.979 | S. cerevisiae deletion strains, locus YOR290C, strain snf2, stronger effect = lower value 0.896 | S. cerevisiae deletion strains, locus YOR316C, strain cot1, stronger effect = lower value 0.993 | S. cerevisiae deletion strains, locus YPL051W, strain arl3, stronger effect = lower value 1 | S. cerevisiae deletion strains, locus YPL055C, strain LGE1, stronger effect = lower value 0.988 and 0.98 | S. cerevisiae deletion strains, locus YPL078C, strain atp4, stronger effect = lower value 0.968 | S. cerevisiae deletion strains, locus YPL106C, strain sse1, stronger effect = lower value 0.948 | S. cerevisiae deletion strains, locus YPL240C, strain hsp82, stronger effect = lower value 0.981 | S. cerevisiae deletion strains, locus YPL241C, strain CIN2, stronger effect = lower value 0.976 | S. cerevisiae deletion strains, locus YPL256C, strain CLN2, stronger effect = lower value 0.993 | S. cerevisiae deletion strains, locus YPR119W, strain clb2, stronger effect = lower value 0.982 | S. cerevisiae deletion strains, locus YPR141C, strain kar3, stronger effect = lower value 0.974 | S. cerevisiae deletion strains, locus YPR163C, strain tif3, stronger effect = lower value 0.993 | S. cerevisiae deletion strains, locus YPR167C, strain met16, stronger effect = lower value 0.995 | S. cerevisiae deletion strains, strain wtn01, stronger effect = lower value 1.04 | S. cerevisiae strains, strain wild type, stronger effect = lower value 0.992
